Measurements as given in PubChem BioAssay (Tox21).
Calls of active or inactive are those of the source. Calls follow the shape of the dose curve; as a rule, active = well fitted curve in the direction sought with a large enough effect in the repeat runs; inconclusive = weak or mixed curves; inactive = flat fitted curve, though single readings scatter.

assay: qHTS assay to test for compound auto fluorescence at 535 nm (green) in HEK293 cell free culture (AID 720682); settings: cell-free medium, green autofluorescence 485/535 nm, active compounds read high; series mostly up to 46 µM; activity change: at the top concentration
Description: U.S. Tox21 Program National Center for Advancing Translational Sciences [NCATS] NIH Chemical Genomics Center [NCGC] U.S. Environmental Protection Agency [EPA] National Institutes of Environmental Health Sciences [NIEHS] National Toxicology Program [NTP] U.S. Food and Drug Administration [FDA] Tox21 Assay Overview: Compound auto fluorescence often interferes with screening of the compound library against various biological targets and signaling pathways. Some of these compounds may have fluorophoric properties. Such properties may interfere with the assay outputs resulting in false positives and/or negatives. To decrease such complications and ensure the compound activities are relevant in terms of biological response, the Tox21 10K compound library was screened for auto fluorescence. From the fluorophores used as reporter signals in our screening assays, the auto fluorescence equivalencies of compounds against three fluorophores have been evaluated: Triamterene, Fluorescein and Rose Bengal sodium for blue, green and red fluorescence, respectively. The fluorescence intensities were measured using Excitation/Emission wavelengths at 405/460nm, 485/535nm and 540/590nm for blue, green and red labels, respectively. This assay includes the green fluorescence data.
Tox21 Assay Protocol Summary: 5 uL of culture medium (DMEM containing 10% FBS) per well was dispensed into black wall/clear bottom 1536-well plates using a Multidrop Combi Dispenser (ThermoFisher Scientific, Waltham, MA). After 23 nL compound or DMSO vehicle was transferred into assay plate by a pintool work station (Kalypsys, San Diego, CA), fluorescence intensities in the assay plates were measured by an Envision (PerkinElmer, Shelton, CT) plate reader using three labels for measuring blue, green and red fluorescence at […] 460, 535 and 590nm respectively.
% is scaled to controls: 0 for no effect and ±100 for the full control effect.

SMILES	activity change	outcome
COC(C)(C)CCCC(C)CC=O (stereo not given)	0.0199% [at 91.3 µM] (inactive)	–
CC/C=C\CC/C=C/C(OCC)OCC	0.0677% [at 91.3 µM] (inactive)	–
N[C@H]1CN(c2c(F)cc3c(=O)c(C(=O)O)cn(C4C[C@H]4F)c3c2Cl)CC12CC2 (stereo not given in full)	-0.0771% (inactive)	–
CC(C)(CC(=O)O)C(=O)O	0.0453% [at 91.3 µM] (inactive)	–
CCCCOCCOCCOCc1cc2c(cc1CCC)OCO2	–	inactive
NS(=O)(=O)c1cc2c(cc1Cl)NC(C1CC3C=CC1C3)NS2(=O)=O (stereo not given)	0.0726% (inactive)	–
CC(=O)OCC(=O)[C@@]1(O)CCC2C3CCC4=CC(=O)CC[C@]4(C)C3[C@@H](O)C[C@@]21C (stereo not given in full)	0.011% (inactive)	–
COC(=O)NN	-0.117% [at 95.7 µM] (inactive)	–
CCCCCSCCCCC	-0.0163% [at 91.3 µM] (inactive)	–
O=S(O)CO	–	inactive
Cc1c(O)cccc1O	0.0475% [at 95.7 µM] (inactive)	–
CCCc1cc(C(N)=S)ccn1	0.0428% (inactive)	–
CCc1ccc(O)c(OC)c1	-0.0448% [at 91.3 µM] (inactive)	–
O=[N+]([O-])c1ccc(F)cc1F	0.0243% [at 91.3 µM] (inactive)	–
CC(C)(c1ccc(O)cc1)c1ccc(O)cc1	–	inactive
O=C(CCCN1CCC(O)(c2cccc(C(F)(F)F)c2)CC1)c1ccc(F)cc1	-0.0096% (inactive)	–
NCCCNCCSP(=O)(O)O	-0.0029% (inactive)	–
CC(=O)OCC(CCn1cnc2cnc(N)nc21)COC(C)=O	0.0255% (inactive)	–
Cc1ccc(C#N)cc1	0.0184% [at 91.3 µM] (inactive)	–
NC(=O)COCCN1CCN(C(c2ccccc2)c2ccc(Cl)cc2)CC1 (stereo not given)	-0.0268% (inactive)	–

SMILES	activity change	outcome
CCCCCCCCCCCCN(CCCCCCCCCCCC)CCCCCCCCCCCC	0.162% [at 91.3 µM] (inactive)	–
O=c1[nH]c(=O)n([C@H]2C[C@H](O)[C@@H](CO)O2)cc1I	0.0223% [at 18.6 µM] (inactive)	–
O=C(O)Cc1ccc(CCNS(=O)(=O)c2ccc(Cl)cc2)cc1	-0.0614% (inactive)	–
Nc1c2c(nc3ccccc13)CCCC2O (stereo not given)	0.106% (inactive)	–
Cc1cccc(C)c1NC(=O)C(C)N (stereo not given)	0.0221% [at 18.6 µM] (inactive)	–
CCOC(=O)CC(C)=O	-0.0674% [at 91.3 µM] (inactive)	–
O=C(O)CCCl	0.0011% [at 95.7 µM] (inactive)	–
CN(C(=O)c1c(O)c2ccccc2n(C)c1=O)c1ccccc1	0.0061% (inactive)	–
CCCCC/C=C\CCC=O	-0.0035% [at 91.3 µM] (inactive)	–
Nc1nc2c(ncn2COC(CO)CO)c(=O)[nH]1	-0.374% [at 18.6 µM] (inactive)	–
CC(=O)CC(C)(C)C1CCCCC1	-0.0412% [at 91.3 µM] (inactive)	–
CC(=O)OC/C=C(\C)CC/C=C(\C)CCC=C(C)C	-0.0315% [at 91.3 µM] (inactive)	–
OC(CCN1CCCCC1)(c1ccccc1)C1CC2C=CC1C2 (stereo not given)	–	inactive
NC(=O)c1cn(Cc2c(F)cccc2F)nn1	-0.0561% (inactive)	–
CC(=O)Nc1c(I)cc(I)c(C(=O)O)c1I	-0.0181% (inactive)	–
O=C(O)COc1nn(Cc2ccccc2)c2ccccc12	-0.0276% (inactive)	–
O=Cc1cccc([N+](=O)[O-])c1	-0.0135% [at 91.3 µM] (inactive)	–
CC(C)(O)C(=O)c1ccccc1	0.114% [at 91.3 µM] (inactive)	–
COC(=O)[C@@H](N)Cc1ccc(O)c(O)c1	-0.114% (inactive)	–
CC(=O)Nc1ccc(S(N)(=O)=O)cc1	-0.0112% [at 91.3 µM] (inactive)	–
